Where “and” joins values, the source holds several entries; their conditions need not be identical. Equal entries are not always repeated. Inconclusive results are not listed. Calls of active or inactive are those of the source. Calls follow the shape of the dose curve; as a rule, active = well fitted curve in the direction sought with a large enough effect; inconclusive = small, poorly fitted or top-dose-only effect, or another doubt; inactive = no such curve, though single readings can be large; an effect the other way counts as inactive or inconclusive.
Experiments:
[1] = Quantitative highthroughput screen to assess conditional lethalithy of NOMO1 cells grown in RPMI1640 with untreated serum (RPMI+s) (AID 1963876); also: nearly all actives have a fitted effect of over 35% in size;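 as to viability: 100% = DMSO wells and 0% = empty wells without cells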
Summary of the method: (§1)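 Each medium arm—HPLM with 10% dialyzed FBS, or RPMI1640 with 5 mM glucose and 10% untreated or dialyzed FBS—was screened against an 11-point, 3-fold compound titration for 48 h at 37 °C, with CellTiter-Glo luminescence as endpoint.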

[2] = Quantitative highthroughput screen to assess conditional lethalithy of P12 Ichikawa cells grown in RPMI1640 with dialyzed fetal bovine serum (RPMI+ds) (AID 1963880); details: Potency: P12-Ichikawa viability; also: nearly all actives have a fitted effect of over 35% in size;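 as to viability: 100% = DMSO wells and 0% = empty wells on each plate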
Summary of the method: as §1

[3] = Quantitative highthroughput screen to assess conditional lethalithy of P12 Ichikawa cells grown in RPMI1640 with untreated serum (RPMI+s) (AID 1963881); details: Potency: viability; also: nearly all actives have a fitted effect of over 35% in size;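 as to viability: series mostly up to about 46 µM; 100% = DMSO wells and 0% = empty wells without cells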
Summary of the method: as §1

[4] = Quantitative highthroughput screen to assess conditional lethalithy of SEM cells grown in Human Plasma-Like Medium with dialyzed fetal bovine serum (HPLM+ds) (AID 1963882); also: nearly all actives have a fitted effect of over 35% in size; as to viability: series mostly up to about 46 µM
Summary of the method: as §1

[5] = Cellular viability qHTS for adrenocortical cancer (ACC) cell line SW-13 (AID 1963989); details: SW-13 ACC cells viability, CellTiter-Glo, 48 h; activity (max response): stronger effect = lower value; also: nearly all actives have a fitted effect of over 65% in size;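 as to activity (max response): cells grown in serum-free medium with ITS supplement; % is scaled to controls: 0 for no effect and ±100 for the full control effect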
Summary of the method: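 Here, serum-free SW-13 cultures were dosed up to 46 uM. Following 48 h, ATP-dependent luminescence (CellTiter-Glo) reported viable cells, and logistic modeling produced IC50 values.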

[6] = Cellular viability qHTS for adrenocortical cancer (ACC) cell line NCI-H295R (AID 1963990); also: nearly all actives have a fitted effect of over 60% in size
Summary of the method: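 Viability of NCI-H295R after 48 h of treatment (final up to 46 uM) measured through cellular ATP luminescence.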

[7] = Quantitative highthroughput screen to assess conditional lethalithy of NOMO1 cells grown in RPMI1640 with dialyzed fetal bovine serum (RPMI+ds) (AID 1963877); also: nearly all actives have a fitted effect of over 30% in size;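 as to viability: series mostly up to about 46 µM; 100% = DMSO control wells and 0% = empty wells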
Summary of the method: as §1

[8] = Quantitative highthroughput screen to assess conditional lethalithy of SEM cells grown in RPMI1640 with dialyzed fetal bovine serum (RPMI+ds) (AID 1963884); also: nearly all actives have a fitted effect of over 35% in size;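 as to viability: series mostly up to about 46 µM; 100% = DMSO control wells and 0% = empty wells without cells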
Summary of the method: as §1

[9] = Quantitative highthroughput screen to assess conditional lethalithy of NOMO1 cells grown in Human Plasma-Like Medium with dialyzed fetal bovine serum (HPLM+ds) (AID 1963878); also: nearly all actives have a fitted effect of over 35% in size;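 as to viability: 100% = DMSO wells and 0% = empty wells on each plate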
Summary of the method: as §1

[10] = Quantitative highthroughput screen to assess conditional lethalithy of P12 Ichikawa cells grown in Human Plasma-Like Medium with dialyzed fetal bovine serum (HPLM+ds) (AID 1963879); details: Potency: viability; also: nearly all actives have a fitted effect of over 35% in size; as to viability: series mostly up to about 46 µM
Summary of the method: as §1

[11] = Quantitative highthroughput screen to assess conditional lethalithy of SEM cells grown in RPMI1640 with unreated serum (RPMI+s) (AID 1963883); also: nearly all actives have a fitted effect of over 35% in size;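 as to viability: 100% = DMSO wells and 0% = empty wells without cells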
Summary of the method: as §1
Potency is read from the fitted curve at half-maximal effect.

CN[C@@H](C)C(=O)N[C@H]1CCCC[C@H]2CC[C@@H](C(=O)N[C@@H](c3ccccc3)c3cn(CCCCc4ccc(CCCCn5cc([C@@H](NC(=O)[C@@H]6CC[C@@H]7CCCC[C@H](NC(=O)[C@H](C)NC)C(=O)N76)c6ccccc6)nn5)cc4)nn3)N2C1=O
inactive: Potency [1] | Potency [2] | Potency [3] | Potency [4] | activity (max response) [5] -2.95% | Potency [6]

Oc1cc(O)cc(C=Cc2ccc(O)c(O)c2)c1
inactive: Potency [7]

CO[C@H]1C=CO[C@@]2(C)Oc3c(C)c(O)c4c(O)c(c(C=NN5CCN(C)CC5)c(O)c4c3C2=O)NC(=O)C(C)=CC=C[C@H](C)[C@H](O)[C@@H](C)[C@@H](O)[C@@H](C)[C@H](OC(C)=O)[C@H]1C
inactive: Potency [1] | Potency [8]
active: Potency [2] 2.38 µM | Potency [3] 3.78 µM

CCC(=C(c1ccccc1)c1ccc(OCCN(C)C)cc1)c1ccccc1
active: Potency [4] 23.5 µM
inactive: Potency [1] | Potency [3]

CCNC(=O)[C@H]1O[C@@H](n2cnc3c(N)nc(NCCc4ccc(CCC(=O)O)cc4)nc32)[C@H](O)[C@H]1O
inactive: Potency [7] | Potency [9] | Potency [10] | Potency [2] | Potency [4] | Potency [8]

CN1C(C(=O)Nc2ccccn2)=C(O)c2ccccc2S1(=O)=O
active: Potency [1] 11.8 µM | Potency [2] 16.6 µM | Potency [3] 14.8 µM
inactive: activity (max response) [5] -11.3% and -19.8% | Potency [6]

C[C@]12CC[C@@H]3c4ccc(O)cc4CC[C@H]3[C@H]1[C@@H](O)[C@@H](O)[C@H]2O
inactive: Potency [7] | Potency [9] | Potency [10] | Potency [2] | Potency [3] | activity (max response) [5] -1.98% | Potency [6]

COc1cc2nc(N3CCN(C(=O)C4COc5ccccc5O4)CC3)nc(N)c2cc1OC (stereo not drawn)
inactive: Potency [1] | Potency [3] | Potency [4] | Potency [11] | Potency [8]

COC(=O)[C@@H]1[C@H]2C[C@@H]3c4[nH]c5ccccc5c4CCN3C[C@@H]2CC[C@@H]1O
inactive: Potency [4] | Potency [11] | Potency [8]
active: Potency [1] 0.526 µM | Potency [2] 5.26 µM | Potency [3] 3.32 µM

C[C@@H]1O[C@@H](O[C@H]2CC[C@@]3(C)[C@H](CC[C@@H]4[C@H]3C[C@@H](O)[C@]3(C)[C@@H](C5=CC(=O)OC5)CC[C@]43O)C2)C[C@H](O)[C@@H]1O[C@H]1C[C@H](O)[C@H](O[C@H]2C[C@H](O)[C@@H](O)[C@@H](C)O2)[C@H](C)O1 (stereo in doubt)
active: Potency [7] 0.382 µM | Potency [9] 0.191 µM | Potency [10] 0.0855 µM | Potency [2] 0.191 µM | Potency [3] 0.27 µM | Potency [4] 0.0959 µM | Potency [11] 0.382 µM | Potency [8] 0.27 µM

Nc1ccc(-c2ccc3ncc4ccc(=O)n(-c5cccc(C(F)(F)F)c5)c4c3c2)cn1
active: Potency [1] 0.0833 µM | Potency [10] 0.148 µM | Potency [5] 0.708 µM | Potency [6] 0.126 µM

CCCCCOC(=O)Nc1nc(=O)n([C@@H]2O[C@H](C)[C@@H](O)C2O)cc1F (stereo partly drawn)
inactive: Potency [7] | Potency [9] | Potency [10] | Potency [2] | Potency [3] | Potency [4] | Potency [11] | Potency [8]

FC(F)(F)c1ccc(C=Cc2nc(COc3ccc(CCCCn4ccnn4)cc3)co2)cc1
inactive: Potency [4]
active: Potency [1] 2.35 µM | Potency [10] 0.935 µM | Potency [8] 0.0093 µM

C=C1c2cccc(O)c2C(O)=C2C(=O)[C@@]3(O)C(O)=C(C(N)=O)C(=O)[C@@H](N(C)C)[C@@H]3[C@@H](O)[C@H]12
inactive: Potency [7] | Potency [9] | Potency [10] | Potency [2] | Potency [3] | Potency [8] | activity (max response) [5] -8.37% | Potency [6]

C#CCN(C)CC1=Cc2ccccc2Oc2ccccc21
inactive: Potency [7] | Potency [9] | Potency [10] | Potency [2] | Potency [3] | activity (max response) [5] 0.599% | Potency [6]

C[C@]12CCC(=O)C=C1[C@@H]1CC1[C@H]1[C@H]3[C@@H]4C[C@H]4[C@@]4(CCC(=O)O4)[C@@]3(C)CC[C@H]12 (stereo partly drawn)
inactive: Potency [7] | Potency [9] | Potency [10] | Potency [3] | Potency [4] | Potency [11] | Potency [8]

O=C(OCC#CCSc1nnc(-c2cccc3ccccc23)o1)c1cc2ccccc2s1
inactive: Potency [7] | Potency [9] | Potency [10] | Potency [2] | Potency [3] | Potency [4] | Potency [11]

O=c1ccn([C@@H]2O[C@H](CO)[C@H](O)[C@@H]2F)c(=O)[nH]1
inactive: Potency [7] | Potency [9] | Potency [10] | Potency [2] | Potency [3] | Potency [4] | Potency [11] | Potency [8] | activity (max response) [5] -7.29% | Potency [6]

CCC(=C(CC)c1ccc(O)cc1)c1ccc(O)cc1
inactive: Potency [7] | Potency [9] | Potency [10] | Potency [2] | Potency [3] | Potency [4] | Potency [11]

— PubChem BioAssay (NCATS)
